# Compound activity deposited in PubChem BioAssay by National Center for Advancing Translational Sciences (NCATS).
# HT1080 IDH1KD tx: toxicity to HT-1080 IDH1 knockdown cells (counter line) | HT-1080 IDH1 knockdown viability, ATP luminescence, 48 h | Potency, µM (highest dose often 46.1 µM), usual class: cytotoxic | 360,000 compounds, 2% hits | AID 686971
#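 Cytotoxicity counter-line: IDH1KD HT-1080, 48 h, CellTiter-Glo. Curves classed by r2, magnitude and activity.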
# KB-3-1 cytotox: kills parental KB-3-1 adenocarcinoma cells. KB-3-1 viability, CellTiter-Glo ATP luminescence, 72 h. Potency, µM (titrated, usually from 46.1 µM), actives largely listed as cytotoxic. 400,000 compounds, 1.4% hits. AID 1347075; further: nearly all actives have a fitted effect of over 60% in size
#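 KB-3-1 parental drug-naive adenocarcinoma cells in DMEM/10% FBS, incubated 72 h at 37 C with pin-transferred compounds across a concentration series. Viability by CellTiter-Glo luminescence; concentration-response curves fitted after normalization.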
# TDP1 cell noCPT: qHTS for Inhibitors of human tyrosyl-DNA phosphodiesterase 1 (TDP1): qHTS in cells in absence of CPT. Potency, µM (top dose mostly 46.2 µM), usual class: inhibitors. 420,000 compounds, 15% hits. DT40 Tdp1-/- hTDP1 cells, no CPT, ATP luminescence, 48 h; further: nearly all actives have a fitted effect of over 55% in size
#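 Growth of hTDP1-complemented DT40 Tdp1-knockout cells is measured by ATP luminescence after at least 48 hr compound exposure at 37 °C, with DMSO substituting for the 20 nM CPT used in the parallel screen.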
# HT1080-NT tox: kills 2HG-producing HT-1080-NT fibrosarcoma cells; HT-1080-NT fibrosarcoma viability, CellTiter-Glo ATP luminescence, 48 h; Potency, µM (highest dose often 46.1 µM), hits mostly cytotoxic; 360,000 compounds, 1.6% hits; AID 686970;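 further: NT is the 2HG producing partner of a matched IDH1 knockdown line; nearly all actives have a fitted effect of over 55% in size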
#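 Luminescent CellTiter-Glo readout after 48 hours of compound exposure at 37 degrees C defined viability of HT-1080-NT cells. Activity was normalized to DMSO wells and cell-free media wells; concentration-response curves were fitted and assigned curve classes.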
# DT40 TDP1 CPT: DT40-hTDP1 cell growth loss with CPT; 420,000 compounds, 12% hits; chicken DT40 Tdp1-/-;hTDP1 cells + 20 nM CPT, ATP luminescence, 48 h; Potency, µM (highest dose often 46.2 µM), usual class: inhibitors; AID 686979; further: nearly all actives have a fitted effect of over 55% in size
#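 Chicken DT40 Tdp1-/- cells stably complemented with human TDP1 were seeded at 400 cells/well in medium containing 20 nM camptothecin, exposed to pin-transferred compounds, and grown at 37 °C for at least 48 hr. Viability was read as ATP luminescence.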
# KB-V1 MDR tox: KB-V1 MDR subline cytotoxicity; KB-V1 MDR cells viability, CellTiter-Glo, 72 h; Potency, µM (series often up to 46.1 µM), hits mostly cytotoxic; 400,000 compounds, 3.4% hits; further: nearly all actives have a fitted effect of over 60% in size
#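 KB-V1, DMEM (no phenol red) + 10% FBS; cpd pin-transferred, titration series; 72 h, 37 degrees C; CellTiter-Glo, luminescence. Data normalized, curve-fit.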
# A number is an active result; – = inactive; ? = inconclusive; · = no result shown; [ ] = dose if it differs, or a comment. The list is not random: actives were taken first. Their share in the collection is about 19%. The call rests on the fitted dose curve; in most records, active means well fitted curve in the direction sought with a large enough effect; inconclusive means small, poorly fitted or top-dose-only effect, or another doubt; inactive means no such curve, though single readings can be large; an effect the other way counts as inactive or inconclusive.
SMILES,HT1080 IDH1KD tx,KB-3-1 cytotox,TDP1 cell noCPT,HT1080-NT tox,DT40 TDP1 CPT,KB-V1 MDR tox
CCOC(=O)C1=CCN(S(=O)(=O)c2ccc(C)cc2)C1c1ccccc1 (stereo not drawn),–,–,?,–,?,–
CCOc1ccc(N(CC(=O)NCCSc2ccccn2)S(=O)(=O)c2ccc(Cl)cc2)cc1,–,–,?,–,?,–
CCOC(=O)N1CCC(NC(=O)c2cc(COc3ccccc3SC)on2)CC1,?,–,1.46µM,–,3.66µM,9.2µM
Cc1cc(NC(=O)CSc2nnnn2Cc2ccccc2)no1,–,–,–,–,–,–
O=C(CSc1cn[nH]n1)Nc1ccc(Cl)cc1Cl,–,–,–,–,–,–
OC(COc1ccccc1)CN1CCC(Cc2ccccc2)CC1 (stereo not drawn),–,–,–,–,–,–
Cc1c(C)c2cccnc2c2ncccc12,5.17µM,6.51µM,1.46µM,10.3µM,1.84µM,?
Cc1ccc(S(=O)(=O)NC2CC(C)(C)NC(C)(C)C2)cc1,–,–,–,–,–,?
C=CCNc1nc2ccccc2c(=O)[nH]1,–,–,21µM,–,?,–
CC(C)(C)OC(=O)NCCCCCc1nnc(SCc2cccc(F)c2)o1,–,–,9.2µM,–,?,?
O=C(O)c1cccc(-n2cnc3cccnc32)c1,·,·,–,·,–,·
Cc1ccc(NC(=O)/C=C/c2ccc([N+](=O)[O-])s2)cc1,?,?,3.66µM,?,3.26µM,?
CC(C)NC(=O)C12CC3CC(C1)CC(n1cnc(Cl)n1)(C3)C2,–,–,–,–,–,–
O=C(COc1ccc(Cl)cc1Cl)N(Cc1ccco1)C1CCS(=O)(=O)C1 (stereo not drawn),–[9.24 µM],–,–,–,–,–
O=C(NNC1=C(C(=O)C(F)(F)F)CCC1)c1cccc(Cl)c1,23µM,?,6.5µM,?,5.8µM,?
CCOC(=O)c1cnc2cc(-c3ccc(C)cc3)nn2c1-c1ccccc1,–,–,?,–,?,–
O=C(Cn1ncc2c3ccccc3n(Cc3cccc(Cl)c3)c2c1=O)NCCCN1CCCCC1,·,–,–,·,–,?
CC(C)Cc1ccc(C(C)C(=O)Nc2ccc(O)cc2)cc1 (stereo not drawn),–,–,13µM,–,23µM,?
COCCn1c(SCC(=O)Nc2nnc(C)s2)nnc1-c1cc2ccccc2cc1O,–,–,–,–,–,–
COC(=O)c1cccc(N(CC(=O)NC2CCCC2)C(=O)CCC(=O)Nc2cc(C)on2)c1,–,–,–,–,–,–
COc1cccc(NC(=O)CC2SC(=Nc3ccccc3)NC2=O)c1 (stereo not drawn),–,–,?,–,?,16.4µM
O=C1CC(NS(=O)(=O)c2ccc([N+](=O)[O-])cc2)CN1c1ccc(Cl)cc1 (stereo not drawn),–,–,16µM,–,?,–
CCOC(=O)C1(C)NC(c2cccs2)C2C(=O)N(c3ccc(OC)cc3)C(=O)C21 (stereo not drawn),–,–,18µM,–,10µM,–
COc1ccc(NC(=O)C2=CC(c3ccc4c(c3)OCO4)=NS(=O)(=O)N2C)cc1OC,·,–,?,·,?,–
CC1(C)CCC[C@]2(C)C(CS(=O)c3ccccc3)=C(C=O)CC[C@@H]12 (stereo partly drawn),–,?,21µM,–,?,?
SMILES,HT1080 IDH1KD tx,KB-3-1 cytotox,TDP1 cell noCPT,HT1080-NT tox,DT40 TDP1 CPT,KB-V1 MDR tox
COc1ccc(-n2c(=O)c(-c3cccs3)nc3cnc(OC)nc32)cc1,·,·,?,·,–,·
COC(=O)C1(C(=O)OC)Cc2ccccc2N(S(=O)(=O)c2ccc(C)cc2)C1CC(C)=O (stereo not drawn),–,–,?,–,?,?
Cc1cccn2c(=O)c3cc(C#N)c(=NC(=O)c4cccs4)n(CCCOC(C)C)c3nc12,–,–,18µM,–,?,?
Cc1ccc(S(=O)(=O)Nc2ccc3c(c2)C(=O)N([C@H](C)CO)C[C@H](C)[C@@H](CN(C)C(=O)NC2CCCCC2)OCCCC[C@@H](C)O3)cc1,–,–,13µM,–,21µM,–
CC(C)CC#Cc1ccc2c(c1)O[C@H](CN(C)C(=O)Cc1ccncc1)[C@H](C)CN([C@H](C)CO)S2(=O)=O,–,?,26µM,–,?,–
O=C(Nc1cccc(F)c1)c1ccccc1,–,–,–,–,–,–
CCN(CC)C(=O)C1=C(C)N(CCC2=CCCCC2)C(=O)C(CC(=O)NCCCN(C)C)C1 (stereo not drawn),–,–,–,–,–,–
O=C(Oc1ccccc1)N1CCC2(CC1)CN(c1ccncc1)C2,·,·,10µM,·,13µM,·
COc1ccc2[nH]cc(/C=N/NS(=O)(=O)c3ccc(C)cc3)c2c1,–,–,13µM,?,15µM,–
COc1ccc(-c2cc(C(F)(F)F)nc(-n3nc(C(F)(F)F)cc3C)n2)cc1,·,–,13µM,·,15µM,–
COC(=O)c1c(NC(=O)CSc2nccn2C)sc(C)c1C,–,–,–,–,–,?
Cc1ccc(C)c(S(=O)(=O)N2CCN(c3nc(CN4CCOCC4)nc4sc(C)c(C)c34)CC2)c1,–,–,18.4µM,–,?,–
Cn1cc(Br)c(C(=O)N/N=C/c2cc3ccccc3nc2Cl)n1,–,–,21µM,–,?,–
Cc1ccc(-c2cc(C(=O)Nc3c(C)n(C)n(-c4ccccc4)c3=O)c3ccccc3n2)cc1,–,–,?,–,?,?
COc1ccc2c(Cl)cc(NC(=O)Nc3c(C)cccc3C)nc2c1,–,–,18µM,–,13µM,–
Cc1ccc(C(=O)N2CCCC(N3CCN(c4ccccc4C)CC3)C2)c(=O)[nH]1 (stereo not drawn),–,–,–,–,–,–
Cc1ccc(NC(=O)COC(=O)c2ccc([N+](=O)[O-])s2)c(C)c1,–,–,–,–,–,–
COC(=O)[C@H](Cc1ccccc1)NC(=O)C1(OC(C)=O)CC(OC(C)=O)C(OC(C)=O)C(OC(C)=O)C1 (stereo partly drawn),–,–,–,–,–,–
CCC1CN(CCNC(=O)c2cc(C(C)C)nn2C)Cc2cc(OC)ccc2O1 (stereo not drawn),·,·,–,·,–[9.04 µM],·
Cc1c(C(=O)Oc2cccc3cccnc23)oc2ccccc12,23µM,–,?,23µM,?,–
NNC(=O)CNC(c1ccccc1)c1cc(Br)ccc1NC(=O)c1cccc(Cl)c1 (stereo not drawn),–,–,?,–,?,–
O=C(CN1CCN(Cc2cccc(C(F)(F)F)c2)CC1)NCC(=O)Nc1ccc(F)c(F)c1F,–,–,?,–,?,23.1µM
COc1cc2cnc(-c3ccccc3)c(-c3ccc(C#N)cc3)c2cc1OC,–,13µM,16µM,–,?,–
CNc1oc(-c2ccccc2Cl)nc1P(=O)(c1ccccc1)c1ccccc1,?,–,15µM,?,?,–
Cc1ccc2nc(-c3cccc(Br)c3)c(Cc3ccccc3)n2c1,–,–,?,?,26µM,?
COc1cccc(-c2cc(C(=O)Nc3ccc(OC)cc3OC)no2)c1,·,–,–,·,–,–
CCn1c(C)nc2cc(C(=O)N/N=C/c3cccc(O)c3O)ccc21,?,–,9.2µM,?,15µM,–
